Test results taken from PubChem BioAssay AID1421 (Emory University Molecular Libraries Screening Center, 2008).
Hit rate of the full screen: of about 1,300 compounds, about 140 (11%) were called active. How the calls were made is not given here. A selection follows. Entries with a potency or affinity are not part of this list.

What follows are molecules tested against Prostaglandin E2 receptor EP2 subtype (Homo sapiens) (UniProt P43116) (assay: compounds shifting PGE2 potency at EP2 – cell-based, human EP2, PGE2 EC50 shift, dose response (AID 1421)). Conditions: EP2-expressing cells, PGE2 EC50 shift by compound; at 20 µM.
Prostaglandin E2 receptor EP2 subtype (Homo sapiens), sequence (P43116 whole entry, looked up): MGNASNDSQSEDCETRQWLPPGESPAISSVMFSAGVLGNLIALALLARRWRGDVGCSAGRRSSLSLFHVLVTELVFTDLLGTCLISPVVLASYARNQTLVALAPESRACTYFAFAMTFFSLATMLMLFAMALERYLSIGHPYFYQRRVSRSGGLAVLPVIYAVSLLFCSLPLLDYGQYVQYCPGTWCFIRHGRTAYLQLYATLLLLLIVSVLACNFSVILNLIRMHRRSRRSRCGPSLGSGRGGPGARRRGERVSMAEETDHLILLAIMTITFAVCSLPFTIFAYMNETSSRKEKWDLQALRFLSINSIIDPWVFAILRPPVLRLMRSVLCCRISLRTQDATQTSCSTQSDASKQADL

PGE2 EC50 with compound, inactive:
Cc1ccccc1NC(=O)/C(=C/c1ccccc1)c1ccccc1 0.24 nM, CCc1ccccc1NC(=O)/C(=C/c1ccco1)c1ccccc1 0.16 nM, O=C(O)COc1cccc(NC(=O)c2ccccc2)c1 1.05 nM, Nc1c(C(=O)NCc2ccco2)c2nc3ccccc3nc2n1CCc1ccccc1 1.38 nM, Nc1c(C(=O)NCc2ccccc2)c2nc3ccccc3nc2n1CCCN1CCOCC1 0.76 nM, CCCCNCC(=O)Nc1sc(C)c(C)c1C(=O)OCC 0.33 nM, CCOC(=O)c1c(NC(=O)c2cccnc2)sc(C)c1C 0.31 nM, CCOC(=O)c1c(NC(=O)c2ccoc2C)sc(C(=O)N(C)C)c1C 0.6 nM, CCOC(=O)c1c(NC(=O)CN2CCCCC2)sc2c1CCN(C(=O)OCC)C2 0.83 nM, Cc1ccccc1-n1c(=O)[nH]c(=O)c2c(N)c(C(=O)c3ccc(Cl)cc3)sc21 0.74 nM, S=c1[nH]nc(-c2ccco2)n1/N=C/c1ccc(Cl)cc1Cl 2.86 nM, CCOP(=O)(c1ccccc1)c1nc(-c2ccccc2C)oc1N1CCCCC1 (centres undefined) 0.42 nM, CSc1nc(Sc2ccccc2)c2ccccc2n1 0.21 nM, C=CCSc1nc2ccccc2c(=O)n1Cc1ccccc1 0.31 nM, C=CCSc1nc2ccccc2n1S(=O)(=O)c1ccc(C)cc1 0.5 nM, CCCC1=C(C(=O)OCC)C(c2cccs2)C(C#N)=C(N)O1 (centres undefined) 0.32 nM, CCCCCCn1c(COc2ccccc2F)nnc1SCC(=O)N1c2ccccc2NC(=O)C1(C)C 0.69 nM, COc1ccc(-n2c(COc3cccc4ccccc34)nnc2SCC(=O)NCc2ccco2)cc1 0.72 nM, CCOC(=O)c1sc2nc(C)nc(N3CCN(c4ncccn4)CC3)c2c1C 0.7 nM, Cc1ccc(C(Sc2ccccc2)C(Cn2cncn2)C(=O)c2ccccc2)cc1 (centres undefined) 0.38 nM, Clc1ccc(-c2ccc(/C=N/Nc3cc(N4CCOCC4)nc(N4CCOCC4)n3)o2)cc1 0.09 nM, Cc1ccc(-c2nc(P(=O)(c3ccccc3)c3ccccc3)c(N3CCOCC3)o2)cc1 0.39 nM, Cc1ccc(-c2cc3ccccc3nc2N2CCOCC2)cc1 0.38 nM, CC(C)c1ccc(/C=N/Nc2cc(N3CCOCC3)nc(N3CCOCC3)n2)cc1 0.21 nM, Cc1cccc(Oc2sc(C(=O)c3ccccc3)c(N)c2C#N)c1 0.48 nM, C[C@H](C(=O)c1ccccc1)[C@@H](c1ccccc1)N1CCOCC1 0.33 nM, Cc1ccc2[nH]c3c(=S)nc[nH]c3c2c1 10.1 nM, CN(C)c1nc(-c2ccccc2)c2cnn(Cc3ccccc3)c2n1 0.17 nM, Cc1cccc(CSc2ncnc3ccccc23)c1 0.37 nM, CC1(c2ccccc2)CC(C)(C)N(C(=O)C2CCCO2)c2ccccc21 (centres undefined) 0.39 nM, CCc1ccc2[nH]c(=O)c(CN(Cc3nnnn3C3CCCC3)C3CCCCC3)cc2c1 0.64 nM, O=C(Nc1ccccc1-c1nc2ccccc2s1)c1ccc(Br)o1 0.41 nM, O=C(Nc1ccccc1Oc1ccccc1)c1ccc(Br)o1 0.3 nM, CCOC(=O)c1cnc2ccc(OCC)cc2c1N(C)Cc1ccccc1 0.07 nM, CCCCOc1ccccc1Cn1c(=O)oc2ccccc21 0.29 nM, CCCOc1ccccc1Cn1c(=O)oc2ccc(C)cc21 0.27 nM, CC(C)NC(=S)N/N=C1\CCCCC1C1CCCCC1 (centres undefined) 0.74 nM, CCN(c1cccc(C)c1)S(=O)(=O)c1ccc2c3c(cccc13)C(=O)N2 0.94 nM, C#CCn1c(S(=O)(=O)Cc2ccc(F)cc2)nc(-c2ccccc2)c1-c1ccccc1 0.37 nM, O=C1COc2ccccc2N1Cc1ccccc1Cl 0.31 nM, CC1(C)OC(c2ccccc2)=C/C(=C/C=Nc2ccccc2)O1 0.33 nM, CCSC1=N/C(=C\c2ccccc2)C(=O)N1c1ccc(OC)cc1 0.92 nM, CCOc1ccc2cc(C#N)c(SCC(=O)NC(C)CC)nc2c1 (centres undefined) 0.8 nM, CC(=O)c1cc(C#N)c(SCc2ccccc2)nc1C 0.51 nM, O=C(O)c1oc(C(=O)O)c(C(=O)O)c1C(=O)O 0.58 nM, C1=C(c2ccccc2)Nc2ccccc2N=C1c1ccccc1 0.4 nM, CSc1nnc(-c2ccc(F)cc2)o1 1.06 nM, COC(=O)CSc1nc(-c2ccccc2)nc2ccccc12 0.22 nM, CCOC(=O)CSc1nc(-c2ccccc2)nc2ccccc12 0.26 nM, C=CCn1c(=O)c2c3c(sc2n2c(Nc4ccc(OC)cc4)nnc12)CCCC3 0.74 nM, CCC(Sc1nc(-c2ccccc2)c(C#N)c(=O)[nH]1)C(=O)Nc1cc(C)on1 (centres undefined) 3.58 nM, Cc1cc2cc(CN(Cc3nnnn3C3CCCCC3)CC3CCCO3)c(=O)[nH]c2cc1C (centres undefined) 0.34 nM, O=C(Cc1ccc(F)cc1)Nc1ccccc1Sc1ccccc1 0.23 nM, Cc1ccccc1C(=O)Nc1ccccc1Sc1ccccc1 0.45 nM, COCCCN(C(=O)c1ccco1)c1nc(-c2cc(OC)ccc2OC)cs1 0.27 nM, CCCCc1nc2sc3c(SCC(=O)NCc4ccco4)ncnc3c2c2c1CCC2 0.59 nM, CCN(CC)C(=O)CN(c1cc2c(cc1OC)oc1ccccc12)S(=O)(=O)c1ccc(C)cc1 0.39 nM, Cc1cc2ccccc2nc1SCC(=O)NC1CCCCC1 1.22 nM, COc1ccc(-c2nc3ccccc3n2Cc2ccccc2)cc1 0.33 nM, COc1ccc(-c2nc3c(c(=O)[nH]c(=O)n3Cc3ccccc3)n2Cc2ccccc2)cc1 0.28 nM, Cc1ccc(S(=O)(=O)Nc2ccc(Cl)cc2C(=O)c2ccc(F)cc2)cc1 1 nM, O=C(/C(=C/O)N=Nc1ccccc1)c1ccc(Cl)cc1 7.05 nM, Cc1ccc(S(=O)(=O)NCC(=O)N(c2ccccc2)C(C(=O)NCc2ccccc2)c2ccco2)cc1 (centres undefined) 0.62 nM, O=C(c1ccco1)N(CCC(c1ccccc1)c1ccco1)Cc1ccc(F)cc1 (centres undefined) 0.84 nM, N#CCCSc1ncnc2c1oc1ccccc12 2.48 nM, CCOC(=O)CC(=O)CSc1ncnc2c1oc1ccccc12 2.96 nM, Cc1noc(C)c1COC(=O)C(c1ccccc1)c1ccccc1 0.31 nM, Cc1cc(=O)oc(C)c1C(=O)OC(C(=O)c1ccccc1)c1ccccc1 (centres undefined) 0.26 nM, COc1ccc2cc(CN(Cc3ccco3)C(c3nnnn3C3CCCCC3)C(C)C)c(=O)[nH]c2c1 (centres undefined) 0.82 nM, COc1ccc2cc3c(N)nn(C(=O)C4CCC(C(C)(C)C)CC4)c3nc2c1 (centres undefined) 0.34 nM, CCc1nnc2n1N=C(c1ccc(-c3cc(Cl)ccc3Cl)o1)CS2 0.42 nM, CCOC(=O)c1c(C=O)c(C)n(Cc2ccccc2Cl)c1C 0.46 nM, CCOC(=O)c1c(C=O)c(C)n(Cc2ccc(C)cc2)c1C 0.36 nM, Cc1cccc(NC(=O)CSc2ncnc3c2oc2ccccc23)c1 8.27 nM, Cc1nc(SCCC(=O)O)c2ccccc2n1 15.1 nM, COc1cc(/C=C/c2ccc3cccc([N+](=O)[O-])c3n2)ccc1OCC(=O)O 4.66 nM, COC(=O)C1C(c2ccccc2)C(C(=O)OCc2ccco2)C1c1ccccc1 (centres undefined) 0.38 nM, Fc1ccc(Sc2nc(-c3ccccc3)nnc2C(F)(F)F)cc1 1.16 nM, CSc1nc(Oc2ccc(F)cc2)c2ccccc2n1 0.42 nM, Cc1ccc(S(=O)(=O)c2c(C)cc(C)nc2N2CCCCC2)cc1 0.31 nM, CC1=C/C(=C(/c2ccc(O)c(C)c2)c2ccccc2C(=O)O)C=CC1=O 0.75 nM, CCOC(=O)c1c(CC(C)C)csc1N 0.39 nM, Cc1cc(Br)c2nc3c(c(C(=O)O)c2c1)CCCCC3 11.9 nM, CS(=O)(=O)N(Cc1ccccc1)c1ccccc1C(=O)Nc1ccccc1C(=O)NCc1ccco1 56.6 nM, O=C(O)NCc1ccccc1 (tested in a mixture with another compound) 0.49 nM, O=C(N/N=C/c1ccc[nH]1)c1ccccc1OCc1ccccc1Cl 0.27 nM, CCOc1ccccc1C(=O)Nc1ccccc1-c1ccccc1 0.2 nM, CCc1cc2cc(C)cc(C)c2nc1SCC(=O)N1CCCC1 0.43 nM, CCOC(=O)Cn1c(=S)[nH]c2c(oc3ccc(Cl)cc32)c1=O 6.72 nM, CCOc1ccc(OCC)c(NC(=O)CN2CCN(c3ccc(C)cc3C)CC2)c1 0.77 nM, C=CCCC1(C)C(=O)N(c2ccccc2)c2ccccc21 (centres undefined) 0.41 nM, CC1Cc2ccccc2N1CC(=O)NC(c1ccccc1)c1ccccc1 (centres undefined) 0.52 nM, CCOc1cccc(CNc2ccc(O)cc2)c1OCc1ccc(Cl)cc1 0.78 nM, Cc1cc(C)n(CCOc2ccc(Cl)cc2Cl)n1 0.34 nM
